Records with an inconclusive call do not appear. Activity calls are given as the source filed them. Unless noted, the call rests on the fitted dose curve; in most records, active means well fitted curve in either direction with a large enough effect (not every such curve was filed as active); inconclusive means small, poorly fitted or top-dose-only effect, or another doubt; inactive means flat fitted curve, though single readings scatter.
Key:
[1] = target: Lysosomal acid glucosylceramidase (Homo sapiens) (UniProt P04062); test: Glucocerebrosidase-p2 (AID 348; in the data active means potency below about 10 µM; further: potency means the concentration at half of the fitted maximal effect); settings: purified GBA, blue fluorogenic substrate, 40 min
Lysosomal acid glucosylceramidase (Homo sapiens), sequence (P04062 whole entry, looked up): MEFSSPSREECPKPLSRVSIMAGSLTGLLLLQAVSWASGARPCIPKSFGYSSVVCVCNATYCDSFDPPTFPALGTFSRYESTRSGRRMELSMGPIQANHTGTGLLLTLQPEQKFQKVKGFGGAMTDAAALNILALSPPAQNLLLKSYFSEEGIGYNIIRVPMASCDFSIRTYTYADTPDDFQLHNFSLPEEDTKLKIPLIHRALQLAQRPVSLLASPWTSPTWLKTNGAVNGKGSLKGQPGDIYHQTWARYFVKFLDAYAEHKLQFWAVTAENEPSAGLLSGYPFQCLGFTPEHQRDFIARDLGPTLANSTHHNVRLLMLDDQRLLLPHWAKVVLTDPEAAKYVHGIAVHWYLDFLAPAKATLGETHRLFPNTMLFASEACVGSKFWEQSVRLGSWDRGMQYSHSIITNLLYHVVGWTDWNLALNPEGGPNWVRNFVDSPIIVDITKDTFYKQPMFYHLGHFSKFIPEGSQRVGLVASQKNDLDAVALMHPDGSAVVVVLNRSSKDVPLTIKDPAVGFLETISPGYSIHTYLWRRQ
How it was run: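 Compounds titrated from 0.6 nM upwards against 0.2 nM enzyme in pH 5.9 citric acid/KH2PO4, taurocholate, tween-20; blue fluorogenic substrate 80 uM, 40 min room temperature, stopped and read Ex 365/Em 440 for AC50.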

[2] = AP1 Signaling Pathway (AID 357); settings: ME-180 AP-1-bla reporter, EGF-induced, beta-lactamase ratio, 5 h; at 7.69 µM (top of the series) unless noted;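 further: ME-180 reporter cells stimulated with EGF at its EC50 level; on the % scale 0 is the no-effect control and ±100 the full control effect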
How it was run: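 Read-out was the 460nm/530nm emission ratio (excitation 405nm) after CCF4 loading for 2.5 hours at room temperature. Cells carried an AP-1-driven beta-lactamase reporter, were stimulated with EC50 EGF plus compound for 5 hours, and AC50 values came from titrations.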

[3] = target: Cytochrome P450 1A2 (Homo sapiens) (UniProt P05177); test: p450-cyp1a2 (AID 410; calls by dose curve; further: potency means the concentration at half of the fitted maximal effect;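 on activity change, negative = inhibition: -100% = full effect of reference inhibitor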); settings: recombinant CYP1A2, luciferin-ME demethylation, luminescence; series mostly up to 11.4 µM
Cytochrome P450 1A2 (Homo sapiens), sequence (P05177 whole entry, looked up): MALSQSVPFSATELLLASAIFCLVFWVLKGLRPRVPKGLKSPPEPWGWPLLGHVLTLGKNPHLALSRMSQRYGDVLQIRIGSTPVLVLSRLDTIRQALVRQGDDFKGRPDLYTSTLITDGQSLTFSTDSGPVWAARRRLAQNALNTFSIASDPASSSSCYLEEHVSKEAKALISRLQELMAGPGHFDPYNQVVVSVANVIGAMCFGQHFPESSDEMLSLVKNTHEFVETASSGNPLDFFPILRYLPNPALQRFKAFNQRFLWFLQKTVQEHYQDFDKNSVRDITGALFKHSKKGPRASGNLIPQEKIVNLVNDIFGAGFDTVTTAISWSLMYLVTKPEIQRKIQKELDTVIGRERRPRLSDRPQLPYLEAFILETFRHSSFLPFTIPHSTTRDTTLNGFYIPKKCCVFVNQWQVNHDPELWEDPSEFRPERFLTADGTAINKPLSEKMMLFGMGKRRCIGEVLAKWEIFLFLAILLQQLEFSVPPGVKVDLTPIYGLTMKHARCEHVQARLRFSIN
How it was run: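 Human CYP1A2 (20nM) demethylated Luciferin-ME at its Km (100uM) in 100mM KPO4. After 10 min compound preincubation, NADPH regeneration ran the reaction 60 min at room temperature. Luciferin was read by luminescence, normalized to 57 uM furafylline.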

[4] = NFAT Signaling Pathway (AID 444); settings: Jurkat NFAT-bla M1, carbachol, beta-lactamase ratio, 5 h; at 7.69 µM (top of the series) unless noted;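 further: carbachol stimulus at about its EC50 of 1 µM final; on the % scale 0 is the no-effect control and ±100 the full control effect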
How it was run: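 Read-out: CCF4 FRET ratio (460 nm/530 nm) after 1 h RT dye loading, used for %activity and AC50 from titration series. Cells: Jurkat NFAT-β-lactamase/M1 line, treated with compound plus 1 uM carbachol for 5 h, 37 °C.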

[5] = Stat Signaling Pathway (AID 446); settings: ME-180 SIE beta-lactamase reporter, IL-6 stimulated, 5 h; at 7.69 µM (top of the series) unless noted;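 further: ME-180 cervical cancer cells given 40 pM IL-6 alongside compound; SIE-controlled beta-lactamase reporter measured as 460/530 nm FRET emission ratio; on the % scale 0 is the no-effect control and ±100 the full control effect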
How it was run: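 ME-180 cells carrying a SIE-driven beta-lactamase reporter are stimulated with 40 pM IL-6 for 5 h at 37C in the presence of compound. The 460/530 nm FRET substrate ratio is read after 2.5 h at RT. Data are normalised to 300 pM IL-6 and to 125 nM JAK inhibitor controls.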

[6] = target: Glucocorticoid receptor (Homo sapiens) (UniProt P04150); test: GR-GFP Redistribution (AID 450;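 active means compounds whose dose series gives a full or clear partial fitted curve of increased nuclear translocation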; further: potency means the concentration at half of the fitted maximal effect); settings: U2OS GR-GFP nuclear translocation, laser cytometry, 2 h
Glucocorticoid receptor (Homo sapiens), sequence (P04150 whole entry, looked up, the tested form may be a part): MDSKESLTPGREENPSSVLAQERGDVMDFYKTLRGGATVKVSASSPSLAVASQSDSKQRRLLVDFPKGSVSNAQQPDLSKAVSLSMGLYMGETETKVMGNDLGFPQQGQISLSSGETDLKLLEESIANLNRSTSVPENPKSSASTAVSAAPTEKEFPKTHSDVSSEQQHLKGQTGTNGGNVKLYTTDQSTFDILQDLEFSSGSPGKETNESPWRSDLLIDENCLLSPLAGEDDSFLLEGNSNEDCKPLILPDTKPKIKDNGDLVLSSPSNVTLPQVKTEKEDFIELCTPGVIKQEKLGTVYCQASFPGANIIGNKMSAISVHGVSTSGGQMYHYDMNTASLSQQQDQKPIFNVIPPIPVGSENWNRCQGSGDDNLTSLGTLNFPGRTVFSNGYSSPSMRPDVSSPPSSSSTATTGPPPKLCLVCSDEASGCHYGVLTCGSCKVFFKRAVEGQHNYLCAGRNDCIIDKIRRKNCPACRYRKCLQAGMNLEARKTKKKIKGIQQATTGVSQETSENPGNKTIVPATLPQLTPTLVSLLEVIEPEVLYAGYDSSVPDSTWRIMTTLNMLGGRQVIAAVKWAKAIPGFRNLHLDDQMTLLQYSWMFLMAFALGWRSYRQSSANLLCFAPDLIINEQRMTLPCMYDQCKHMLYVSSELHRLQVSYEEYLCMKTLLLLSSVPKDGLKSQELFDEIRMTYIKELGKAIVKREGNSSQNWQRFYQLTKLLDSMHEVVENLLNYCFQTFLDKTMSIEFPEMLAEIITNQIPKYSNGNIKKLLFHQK

[7] = target: Mitogen-activated protein kinase 10 (Mus musculus) (UniProt Q61831); test: JNK3 AlphaScreen Assay (AID 530); settings: JNK3 lysate, c-Jun phosphorylation; series mostly up to 57.1 µM;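 further: kinase came from lysate of stimulated human HepG2 cells; signal reports phosphorylation of biotinylated GST-cJun 1-79 at Ser73 with 10 µM ATP; on the % scale 0 is the no-effect control and ±100 the full control effect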
How it was run: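 Room-temperature AlphaScreen kinase assay; pre-activated HepG2 lysate as JNK3 source, biotin-GST-cJun(1-79) substrate, 10 uM ATP, compound 15 min preincubation.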

[8] = target: 3',5'-cyclic-AMP phosphodiesterase 4B (Homo sapiens) (UniProt Q07343); test: qHTS Assay for Inhibitors of PDE-IV (AID 607; active means well fitted activation curve with a large enough effect in the main read-out, with a control signal flat, not every such curve was filed as active; further: % of control where 0% means no effect); settings: HEK293 ACTOne CNG channel cells, membrane potential fluorescence; series mostly up to 22.9 µM
3',5'-cyclic-AMP phosphodiesterase 4B (Homo sapiens), sequence (Q07343 whole entry, looked up): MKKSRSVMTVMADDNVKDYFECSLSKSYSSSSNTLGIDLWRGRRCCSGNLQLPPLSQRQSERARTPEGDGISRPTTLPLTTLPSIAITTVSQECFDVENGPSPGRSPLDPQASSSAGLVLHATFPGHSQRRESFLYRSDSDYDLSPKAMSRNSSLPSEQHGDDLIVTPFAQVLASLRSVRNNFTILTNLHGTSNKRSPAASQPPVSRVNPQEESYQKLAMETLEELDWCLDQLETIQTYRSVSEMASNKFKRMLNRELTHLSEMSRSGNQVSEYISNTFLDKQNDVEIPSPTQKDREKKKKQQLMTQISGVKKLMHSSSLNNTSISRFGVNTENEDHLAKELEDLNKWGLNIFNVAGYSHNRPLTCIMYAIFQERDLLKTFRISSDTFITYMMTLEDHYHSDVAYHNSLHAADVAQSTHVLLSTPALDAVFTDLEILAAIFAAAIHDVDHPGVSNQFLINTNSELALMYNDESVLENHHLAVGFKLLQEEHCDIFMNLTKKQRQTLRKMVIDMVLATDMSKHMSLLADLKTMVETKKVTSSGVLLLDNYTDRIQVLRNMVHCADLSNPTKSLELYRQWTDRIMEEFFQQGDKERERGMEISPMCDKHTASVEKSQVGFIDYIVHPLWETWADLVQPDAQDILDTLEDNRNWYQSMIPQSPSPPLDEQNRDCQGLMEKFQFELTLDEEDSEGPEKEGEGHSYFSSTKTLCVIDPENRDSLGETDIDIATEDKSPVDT
How it was run: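 HEK293 ACTOne cells with CNG channel (1000/well), endogenous PDE4; membrane potential dye, compounds up to 22.9 uM final. Fluorescence Ex 535/Em 590; RO 20-1724 (100 uM final) as reference.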

[9] = target: Glucocorticoid receptor (Homo sapiens) (UniProt P04150); test: GR-EFC Redistribution (AID 451; calls by dose curve; further: potency means the concentration at half of the fitted maximal effect); settings: CHO-K1 GR-EFC translocation, beta-gal luminescence, 2 h
How it was run: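 Translocation of GR-ED fusion to nuclear EA restores b-gal, read by luminescence after 1 h room-temperature detection. Engineered CHO-K1 biosensor cells, 1,000/well, exposed 2 h at 37 C to titrations up to 46 uM final.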

[10] = target: Cytochrome P450 3A4 (Homo sapiens) (UniProt P08684); test: qHTS Assay for Activators of Cytochrome P450 3A4 (AID 885; active means well fitted curve in the direction sought with a large enough effect; an effect the other way counts as inactive or inconclusive; further: nearly all actives have a fitted effect of over 65% in size); settings: recombinant CYP3A4, Luciferin-PPXE luminescence, 60 min; series mostly up to 57.1 µM
Cytochrome P450 3A4 (Homo sapiens), sequence (P08684 whole entry, looked up): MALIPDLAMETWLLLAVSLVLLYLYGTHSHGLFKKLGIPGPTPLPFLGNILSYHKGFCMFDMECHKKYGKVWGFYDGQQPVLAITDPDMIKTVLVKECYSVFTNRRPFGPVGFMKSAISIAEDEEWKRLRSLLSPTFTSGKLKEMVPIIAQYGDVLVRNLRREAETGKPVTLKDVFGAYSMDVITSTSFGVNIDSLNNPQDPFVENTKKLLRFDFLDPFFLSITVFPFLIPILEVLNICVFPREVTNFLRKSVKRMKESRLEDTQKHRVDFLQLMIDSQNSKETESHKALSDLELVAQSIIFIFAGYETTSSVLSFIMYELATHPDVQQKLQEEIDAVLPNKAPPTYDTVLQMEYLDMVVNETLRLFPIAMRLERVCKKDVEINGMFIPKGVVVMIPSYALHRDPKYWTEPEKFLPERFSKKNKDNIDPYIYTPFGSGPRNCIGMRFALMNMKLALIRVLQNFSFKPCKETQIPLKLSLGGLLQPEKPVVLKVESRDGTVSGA
How it was run: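 Human CYP3A4 (20 nM) with Luciferin-PPXE at 25 uM (its KM) in 200 mM KPO4; 10 min compound preincubation, then NADPH regeneration and 60 min reaction at RT. Luciferin read by luminescence; normalized to 57 uM ketoconazole full inhibition.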

[11] = target: Cytochrome P450 2D6 (Homo sapiens) (UniProt P10635); test: qHTS Assay for Inhibitors and Substrates of Cytochrome P450 2D6 (AID 891; active means well fitted curve in the direction sought with a large enough effect; an effect the other way counts as inactive or inconclusive; further: nearly all actives have a fitted effect of over 60% in size; further: potency means the concentration at half of the fitted maximal effect); settings: recombinant CYP2D6, luciferin-ME EGE luminescence; series mostly up to 11.4 µM
Cytochrome P450 2D6 (Homo sapiens), sequence (P10635 whole entry, looked up): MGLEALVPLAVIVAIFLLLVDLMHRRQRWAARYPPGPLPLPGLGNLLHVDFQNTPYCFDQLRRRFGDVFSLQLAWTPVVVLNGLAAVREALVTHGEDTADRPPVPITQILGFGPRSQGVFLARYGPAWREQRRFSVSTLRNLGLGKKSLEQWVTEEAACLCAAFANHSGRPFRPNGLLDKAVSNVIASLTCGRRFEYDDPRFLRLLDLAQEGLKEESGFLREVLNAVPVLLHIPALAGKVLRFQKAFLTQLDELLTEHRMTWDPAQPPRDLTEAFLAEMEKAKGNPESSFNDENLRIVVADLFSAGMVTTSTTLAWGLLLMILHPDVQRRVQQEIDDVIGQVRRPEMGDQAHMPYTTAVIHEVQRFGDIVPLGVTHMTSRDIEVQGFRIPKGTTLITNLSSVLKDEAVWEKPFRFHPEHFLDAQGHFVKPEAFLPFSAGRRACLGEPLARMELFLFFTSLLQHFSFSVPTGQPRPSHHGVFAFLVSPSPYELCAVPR
How it was run: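 Human CYP2D6 (5 nM) with 30 uM Luciferin-ME EGE (at Km) in 100 mM KPO4, compound preincubated 10 min, then NADPH regeneration system for 60 min at room temperature. Luciferin read by luminescence; normalized to 1.43 uM quinidine.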

[12] = target: Cytochrome P450 2C19 (Homo sapiens) (UniProt P33261); test: qHTS Assay for Inhibitors and Substrates of Cytochrome P450 2C19 (AID 899; active means well fitted curve in the direction sought with a large enough effect; an effect the other way counts as inactive or inconclusive; further: nearly all actives have a fitted effect of over 60% in size; further: potency means the concentration at half of the fitted maximal effect); settings: recombinant CYP2C19, luciferin-H EGE luminescence; series mostly up to 11.4 µM
Cytochrome P450 2C19 (Homo sapiens), sequence (P33261 whole entry, looked up): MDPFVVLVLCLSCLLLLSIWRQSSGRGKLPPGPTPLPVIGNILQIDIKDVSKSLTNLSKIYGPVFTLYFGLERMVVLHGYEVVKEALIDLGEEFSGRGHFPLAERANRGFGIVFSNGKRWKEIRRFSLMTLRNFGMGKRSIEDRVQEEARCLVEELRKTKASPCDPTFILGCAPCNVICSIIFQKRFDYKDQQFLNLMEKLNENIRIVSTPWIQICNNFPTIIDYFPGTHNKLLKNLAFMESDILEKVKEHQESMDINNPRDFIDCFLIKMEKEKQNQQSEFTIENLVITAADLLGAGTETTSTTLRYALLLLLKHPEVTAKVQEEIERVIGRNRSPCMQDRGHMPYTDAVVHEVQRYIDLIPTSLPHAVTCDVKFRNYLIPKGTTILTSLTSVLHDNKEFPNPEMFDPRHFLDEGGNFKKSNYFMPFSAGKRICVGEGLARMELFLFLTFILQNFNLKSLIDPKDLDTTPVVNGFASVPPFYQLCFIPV
How it was run: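 Reactions contain 5nM enzyme, 10uM Luciferin-H EGE (KM) and 50mM KPO4; compound preincubates 10 min at 37C, NADPH regeneration starts turnover for 60 min. Luminescence after detection reagent gives activity.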

[13] = target: Cytochrome P450 2C9 (Homo sapiens) (UniProt P11712); test: qHTS Assay for Inhibitors and Substrates of Cytochrome P450 2C9 (AID 883; active means well fitted curve in the direction sought with a large enough effect; an effect the other way counts as inactive or inconclusive; further: potency means the concentration at half of the fitted maximal effect; nearly all actives have a fitted effect of over 60% in size); settings: recombinant CYP2C9, luciferin-H luminescence, 60 min; series mostly up to 57.1 µM
Cytochrome P450 2C9 (Homo sapiens), sequence (P11712 whole entry, looked up): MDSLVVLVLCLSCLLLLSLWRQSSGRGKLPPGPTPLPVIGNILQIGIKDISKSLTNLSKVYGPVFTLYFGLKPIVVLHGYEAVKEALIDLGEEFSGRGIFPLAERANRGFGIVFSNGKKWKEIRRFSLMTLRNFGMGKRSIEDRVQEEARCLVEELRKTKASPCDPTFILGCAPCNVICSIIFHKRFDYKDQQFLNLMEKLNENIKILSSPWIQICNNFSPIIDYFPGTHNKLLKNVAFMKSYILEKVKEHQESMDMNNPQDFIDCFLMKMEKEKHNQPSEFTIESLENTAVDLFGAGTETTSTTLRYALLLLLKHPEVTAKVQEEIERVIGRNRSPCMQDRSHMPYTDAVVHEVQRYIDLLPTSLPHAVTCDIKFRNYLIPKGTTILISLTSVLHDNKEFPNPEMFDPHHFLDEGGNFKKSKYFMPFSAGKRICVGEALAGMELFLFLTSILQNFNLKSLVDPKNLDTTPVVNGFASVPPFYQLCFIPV
How it was run: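 Turnover of Luciferin-H (100uM, KM) by 10nM human CYP2C9 was measured over 60 min at 37C with NADPH regeneration; inhibitors and some substrates reduce luminescence. Data normalized to sulphaphenazole 57uM.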

[14] = target: Cytochrome P450 3A4 (Homo sapiens) (UniProt P08684); test: qHTS Assay for Inhibitors and Substrates of Cytochrome P450 3A4 (AID 884; active means well fitted curve in the direction sought with a large enough effect; an effect the other way counts as inactive or inconclusive; further: potency means the concentration at half of the fitted maximal effect; nearly all actives have a fitted effect of over 50% in size); settings: recombinant CYP3A4, Luciferin-PPXE luminescence; series mostly up to 57.1 µM
How it was run: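 20 nM human CYP3A4 with 25 uM Luciferin-PPXE (at KM) in 200 mM KPO4, preincubated 10 min with compound; NADPH regeneration started a 60 min RT reaction. Luciferin detected by luminescence, normalized to 57 uM ketoconazole as full inhibition.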

O=C(O)Cc1ccc([N+](=O)[O-])cc1[N+](=O)[O-]
inactive: Potency [1] > 11.4 µM | activity change, negative = inhibition [2] -0.903% | activity change, negative = inhibition [4] -1.68% | activity, negative = inhibition [5] 5.17% | Potency [6] > 46 µM | activity change, negative = inhibition [7] 4.4% [at 11.4 µM] | outcome [8]
active: Potency [3] 3.98 µM

NCCP(=O)(O)O
inactive: Potency [1] > 11.4 µM | activity change, negative = inhibition [2] 3.81% | Potency [3] | activity change, negative = inhibition [4] 9.11% | activity, negative = inhibition [5] 10.6% | Potency [6] > 46 µM | Potency [9] > 9.22 µM | activity change, negative = inhibition [7] 3.4% [at 11.4 µM] | outcome [8]

C[n+]1c(/C=C\c2ccc(O)c3ncccc23)[se]c2ccccc21
inactive: Potency [1] > 11.4 µM | activity change, negative = inhibition [2] -7.45% | activity change, negative = inhibition [3] -22.7% [at 2.29 µM] | activity change, negative = inhibition [4] -19% | activity, negative = inhibition [5] 13% | Potency [6] > 46 µM | Potency [9] > 9.22 µM | activity change, negative = inhibition [7] -13.6% [at 11.4 µM] | outcome [8] | activity change, positive = activation [10] -31.7% [at 11.4 µM]

CCN(CC)CCn1ncc2c(N)ncnc21
inactive: Potency [1] > 11.4 µM | activity change, negative = inhibition [2] 1.87% | Potency [3] | activity change, negative = inhibition [4] 0.535% | activity, negative = inhibition [5] -0.447% | Potency [6] > 46 µM | activity change, negative = inhibition [7] -1.5% [at 11.4 µM] | outcome [8]

Nc1nc(N)c(N=Nc2ccc([As](=O)(O)O)c(O)c2)c(N)n1
inactive: Potency [1] > 11.4 µM | activity change, negative = inhibition [2] 1.26% | activity change, negative = inhibition [4] -7.71% | activity, negative = inhibition [5] -1.21% | Potency [6] > 46 µM | activity change, negative = inhibition [7] 1.64% [at 11.4 µM]
active: Potency [3] 6.31 µM

C[C@H](c1ccccc1)N1CCN([C@@H](C)c2ccccc2)CC1
active: Potency [11] 0.0631 µM
inactive: Potency [1] > 11.4 µM | activity change, negative = inhibition [2] -6.57% | activity change, negative = inhibition [3] -16% [at 2.29 µM] | activity, negative = inhibition [5] -0.496% | Potency [6] > 46 µM | activity change, negative = inhibition [7] 1.95% [at 11.4 µM] | outcome [8]

O=C(Oc1ccc(S(=O)(=O)F)cc1F)c1ccccc1Cl
inactive: Potency [1] > 11.4 µM | activity change, negative = inhibition [2] -4.95% | activity change, negative = inhibition [4] 5.76% | activity, negative = inhibition [5] -0.302% | Potency [6] > 46 µM | Potency [9] > 9.22 µM | activity change, negative = inhibition [7] 2.49% [at 11.4 µM]

COc1cc2cc(c1Cl)N(C)C(=O)C[C@H](OC(=O)C(C)C)[C@]1(C)O[C@@H]1[C@@H](C)[C@H]1C[C@](O)(NC(=O)O1)[C@@H](OC)/C=C\C=C(\C)C2
active: Potency [6] 0.278 µM
inactive: Potency [1] > 11.4 µM | activity change, negative = inhibition [2] 23.1% | Potency [3] | activity, negative = inhibition [5] 6.86% | activity change, negative = inhibition [7] 2.93% [at 11.4 µM] | outcome [8] | Potency [11] | Potency [12]

C[C@@H](O)CN(CCN(C[C@@H](C)O)C[C@@H](C)O)C[C@@H](C)O.O=[N+]([O-])O.[Cu]
active: Potency [3] 5.01 µM | Potency [13] 0.794 µM | Potency [12] 0.398 µM
inactive: Potency [1] > 11.4 µM | activity change, negative = inhibition [2] -0.101% | activity change, negative = inhibition [4] -2.32% | activity, negative = inhibition [5] 2.41% | Potency [6] > 46 µM | activity change, negative = inhibition [7] -3.67% [at 11.4 µM] | outcome [8] | activity change, positive = activation [10] -36.8% [at 11.4 µM]

COc1ccc(C(=O)O[C@H]2CC[C@@]3(C)[C@H]4CC[C@H]5[C@]3(C[C@]3(O)[C@H]6CN7C[C@H](C)CC[C@H]7[C@](C)(O)[C@]6(O)[C@H](O)C[C@]53O)O[C@]24O)cc1OC
inactive: Potency [1] > 11.4 µM | activity change, negative = inhibition [2] 1.14% | activity change, negative = inhibition [3] -20.9% [at 2.29 µM] | activity change, negative = inhibition [4] -1.26% | activity, negative = inhibition [5] -2.58% | Potency [6] > 46 µM | activity change, negative = inhibition [7] -0.646% [at 11.4 µM] | outcome [8] | Potency [12]

O=P(O)(O)c1ccccc1 (tested in a mixture with another compound)
inactive: Potency [1] > 11.4 µM | activity change, negative = inhibition [2] 2.76% | Potency [3] | activity change, negative = inhibition [4] 5.01% | activity, negative = inhibition [5] -0.661% | activity change, negative = inhibition [7] 6.51% [at 11.4 µM] | outcome [8]

CC(C)=C[C@H]1[C@@H](C(=O)OCc2cc3c(cc2Cl)OCO3)C1(C)C
active: Potency [3] 0.794 µM | Potency [14] 0.316 µM | Potency [12] 1.58 µM
inactive: Potency [1] > 11.4 µM | activity change, negative = inhibition [2] -2.25% | activity, negative = inhibition [5] 0.513% | Potency [6] > 46 µM | outcome [8] | activity change, positive = activation [10] -75% [at 11.4 µM]

CO[C@@H]([CH2][Hg])CN1C(=O)c2ccccc2S1(=O)=O.Cn1c(=O)c2nc[nH]c2n(C)c1=O
inactive: activity change, negative = inhibition [2] 12.7% | activity change, negative = inhibition [3] -22% [at 2.29 µM] | activity change, negative = inhibition [4] -3.51% | activity, negative = inhibition [5] 6.13% | activity change, negative = inhibition [7] -0.0716% [at 11.4 µM] | outcome [8] | Potency [11]
active: Potency [1] 1.86 µM

COc1cc2c3cc1Oc1c(O)c(OC)cc4c1[C@@H](Cc1ccc(cc1)Oc1cc(ccc1O)C[C@H]3N(C)CC2)N(C)CC4
inactive: Potency [1] > 11.4 µM | activity change, negative = inhibition [2] 5.28% | Potency [3] | activity change, negative = inhibition [4] -11.5% | Potency [6] > 46 µM | Potency [9] > 9.22 µM | activity change, negative = inhibition [7] 4.78% [at 11.4 µM]

Cn1c(=O)c2[nH]cnc2n(C)c1=O.[CH2-][C@H](Cc1cccc2cc(C(=O)O)c(=O)oc12)OC.[Hg].[OH-]
inactive: activity change, negative = inhibition [2] -5.03% | Potency [3] | activity change, negative = inhibition [4] 6.5% | activity, negative = inhibition [5] 14% | activity change, negative = inhibition [7] -0.539% [at 11.4 µM] | outcome [8]
active: Potency [1] 4.43 µM

— PubChem BioAssay (NCATS)
